Screening results deposited in PubChem by National Center for Advancing Translational Sciences (NCATS).
Compounds with a hit are over-represented: about 7.8% of the library has one in this group of screens.
VACV Venus inh = qHTS for Stage-Specific Inhibitors of Vaccinia Orthopoxvirus: Venus Reporter Primary qHTS; Vaccinia virus Venus reporter expression, fluorescence; AID 720580, 2013; hit rate 0.46% among 330,000; Potency, µM (series often up to 36.5 µM), inactives show top-dose activity change, negative = inhibition, hits mostly inhibitors; calls by dose curve; tested in A549 cells; further: potency means the concentration at half of the fitted maximal effect; nearly all actives have a fitted effect of over 30% in size
HCMV inh = qHTS Assay for inhibitors of the human cytomegalovirus (HCMV); AID 1259415, 2018; hit rate 4.5% among 410,000; activity change, negative = inhibition, % at 57.5 µM; HFF cells, HCMV-luciferase reporter, 72 h; active compounds read low; in the data active means activity change below about -60%; inconclusive means no clear call, values can overlap the other calls; inactive means above about -39%
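Compounds were evaluated in HFFs infected with an HCMV luciferase reporter virus (MOI 1 PFU/cell). Luciferase in lysates collected 72 h post infection served as the replication measure.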
MARV entry inh = qHTS for inhibitors of binding or entry into cells for Marburg Virus. Potency, µM (top dose mostly 37.8 µM), for the others: at the highest dose activity change, negative = inhibition, most hits filed as inhibitors. Marburg virus pseudotyped entry inhibition, cell reporter. hit rate 1.8% among 300,000. AID 540276, 2011; calls by dose curve; tested in HEK293 cells; further: potency means the concentration at half of the fitted maximal effect
HCV inhibitor = qHTS Assay for Inhibitors of Hepatitis C Virus (HCV). Huh7.5.1 HCVcc-Cre infection, luciferase reporter, 44 h. AID 651820, 2012. hit rate 3.4% among 340,000. Potency, µM (doses to about 41.8 µM), without a hit: at the top dose activity change, negative = inhibition, hits mostly inhibitors; active means well fitted inhibition curve with a large enough effect; inconclusive means small, poorly fitted or top-dose-only effect, or another doubt; inactive means no such curve, though single readings can be large or run the other way; further: potency means the concentration at half of the fitted maximal effect
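Cells (1,000/well) were plated 4 h before compound, then infected with HCVcc-Cre virus (~0.5 moi). After 44 h further culture, infection was read as luciferase luminescence following a 15 min substrate incubation at room temperature.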
LASV entry inh = qHTS for Inhibitors of binding or entry into cells for Lassa Virus; Lassa virus pseudotype entry inhibition, cell reporter; Potency, µM (top dose mostly 37.9 µM), for inactives: at the highest dose activity change, negative = inhibition, most hits filed as inhibitors; hit rate 1.2% among 300,000; AID 540256, 2011; calls by dose curve; tested in HEK293 cells; further: potency means the concentration at half of the fitted maximal effect; nearly all actives have a fitted effect of over 50% in size
VACV mCherry inh = qHTS for Stage-Specific Inhibitors of Vaccinia Orthopoxvirus: mCherry Reporter Primary qHTS. Vaccinia virus mCherry reporter infection, fluorescence. Potency, µM (top dose mostly 36.5 µM), for the others: at the top dose activity change, negative = inhibition, hits mostly inhibitors. hit rate 0.63% among 310,000. AID 720579, 2013; calls by dose curve; tested in A549 cells; further: potency means the concentration at half of the fitted maximal effect; nearly all actives have a fitted effect of over 35% in size
* hit, by the source's call; i = inactive; ? = inconclusive; nt = no result given; [ ] = dose if it differs, or a comment. On the % scale 0 is the no-effect control and ±100 the full control effect.

SMILES | VACV Venus inh | HCMV inh | MARV entry inh | HCV inhibitor | LASV entry inh | VACV mCherry inh
Clc1ccc(-n2nnnc2-c2cnc3ccccc3c2-c2ccccc2)cc1 | -18% | -72* | -34% | ? | -5% | -26%
CC1(C)OC(=O)C2(Cc3cc([N+](=O)[O-])ccc3N3CCCCCC32)C(=O)O1 (configuration not stated) | -18% | nt | nt | nt | nt | -22%
CSc1cccc(NC(=O)C2CCN(c3ncnc4c3nc3n4CCCCC3)CC2)c1 | -16% | ? | nt | nt | -24%[46.1 µM] | -2%
CC1Cc2cc(S(=O)(=O)NCc3ccccc3)ccc2N1C(=O)C1CCC1 (configuration not stated) | -5% | -11 | ? | ? | ? | -9%
COc1ccccc1N1CCN(c2cc(N3CCCC3)nc(C)n2)CC1 | -26% | -103* | 4% | ? | -8% | ?
COc1cccc(OCc2nc3ccccc3n2CCOc2ccccc2)c1 | -9% | 32 | 13%[46.1 µM] | nt | 24%[46.1 µM] | -6%
CCNS(=O)(=O)c1ccc(NC(=O)c2ccccc2OCC)cc1 | -10% | 11 | -19% | 5.6µM* | 12% | -15%
O=C(Cn1c(=O)n(Cc2ccc3c(c2)OCO3)c(=O)c2ccccc21)Nc1cccc(Cl)c1 | -13% | -1 | 6%[46.1 µM] | nt | 3%[46.1 µM] | -25%
COc1cccc(CNC(=O)c2cc(-c3ccc(Cl)cc3)n[nH]2)c1 | -6% | -14 | nt | nt | 18%[46.1 µM] | -3%
Cc1ccc(S(=O)(=O)N(CC(=O)N2CCCCCC2)c2ccccc2)cc1 | nt | -5 | 26% | 10% | 6.5µM* | nt
O=C(CSc1ccc2nnc(-c3ccc(F)cc3)n2n1)N1CCCc2ccccc21 | -20% | -77* | ? | ? | ? | ?
COc1cc(C)cc2oc(=O)c(CC(=O)NCc3cccc(Cl)c3)c(C)c12 | -16% | -23 | -7%[46.1 µM] | nt | -27%[46.1 µM] | -16%
C#CCN(C[C@H]1[C@H](OC(=O)NCc2ccco2)[C@H](OC(=O)NCc2ccco2)C[C@H]2C(=O)N(c3ccccc3)C(=O)[C@@H]12)S(=O)(=O)c1ccc(C)cc1 | -7% | 7 | nt | nt | nt | i
CCCCn1c(CNC(=O)c2ccc(OC)cc2)nnc1SCC(=O)Nc1ccccc1 | -7% | 2 | -4%[46.1 µM] | nt | -29%[46.1 µM] | 4%
Cc1cc(C(=O)Nc2cccc(F)c2)c2c(C)nn(-c3cccc(Cl)c3C)c2n1 | -29% | -27 | nt | nt | ? | -22%
NC(=S)N/N=C/c1ccc(-c2cccc([N+](=O)[O-])c2)o1 | 5µM* | -19 | -26% | ? | -2% | 4.5µM*
Cc1nn(C2CCS(=O)(=O)C2)c(Cl)c1/C=C/C(=O)OCC(=O)c1cc(C)n(-c2ccc(F)cc2)c1C (configuration not stated) | -29% | -86* | ? | 4µM* | ? | ?
Cc1cccc(Cn2cnc3ccccc32)c1 | -6% | -15 | ? | -14% | 0% | -8%
Cc1csc(NC(=O)CSc2nnc(-c3ccc(S(=O)(=O)N4CCCC4)cc3)o2)n1 | 4.5µM* | -19 | -5% | -5% | -18% | 3.2µM*
CS(=O)(=O)Nc1ccc(C(=O)Nc2ccc(S(=O)(=O)N3CCCC3)cc2)cc1 | 5% | -20 | ? | 7% | 1% | i
Cc1cc(C)cc(NC(=O)Cn2c(=O)n(-c3cc(C)cc(C)c3)c(=O)c3oc4ccccc4c32)c1 | -17% | -61* | nt | nt | 4%[46.1 µM] | 0%
COc1ccc(Cl)cc1NC(=O)C1CCN(S(=O)(=O)c2ccc3c(c2)CC(C)N3C(C)=O)CC1 (configuration not stated) | -8% | -63* | nt | nt | -8%[46.1 µM] | -16%
Cc1ccc2c(c1)N(C(=O)N1CCC(C(=O)Nc3cccc(F)c3)CC1)CCO2 | -10% | -16 | nt | nt | 1%[46.1 µM] | -10%
COc1ccc(NS(=O)(=O)c2cc(NC(=O)C3CCCO3)ccc2N2CCCC2)cc1 (configuration not stated) | -3% | -1 | 7%[46.1 µM] | 11% | 27%[46.1 µM] | i
N#Cc1nc(-c2ccc(OCc3ccccc3)cc2)oc1N1CCC(C(N)=O)CC1 | ? | -37 | -4% | ? | 0% | -23%
SMILES | VACV Venus inh | HCMV inh | MARV entry inh | HCV inhibitor | LASV entry inh | VACV mCherry inh
COc1ccc(OC)c(C2NC(=S)NC(C)=C2C(=O)Nc2ccccn2)c1 (configuration not stated) | 0% | -99* | 30%[46.1 µM] | 20% | 9% | -7%
COC(=O)c1cc(NC(=S)NCc2ccc(Cl)cc2)cc(C(=O)OC)c1 | -2% | -76* | -28% | ? | -26% | i
CCCC1O[C@@H]2C[C@H]3[C@@H]4CCC5=CC(=O)C=C[C@]5(C)[C@H]4[C@@H](O)C[C@]3(C)[C@]2(C(=O)CO)O1 (some centres not stated) | -18% | 38 | 9.2µM* | 1%[8.37 µM] | ? | -23%
CCOP(=O)(Nc1ccc2c(c1)C(=NNC(N)=S)c1ccccc1-2)OCC | ? | 30 | ? | 11µM* | -20% | 11µM*
CC(=O)c1c(C)n(-c2ccc(Cl)cc2)c2ccc(OC(=O)COc3ccccc3)cc12 | -12% | -17 | nt | nt | 11%[46.1 µM] | -15%
COC(=O)C1=CN(c2ccc(C(C)(C)C)cc2)C(N)=C(C#N)C1c1cccc2ccccc12 (configuration not stated) | -12% | ? | nt | nt | nt | 8.9µM*
COC(=O)C1C(=O)C(C(=O)/C=C/c2ccccc2)C(=O)CC1(C)C (configuration not stated) | ? | -82* | -16%[46.1 µM] | -7% | 3%[46.1 µM] | 11µM*
NC(=S)NN=Cc1cc(-c2cccc(N)c2)ccn1 | ? | -100* | nt | nt | nt | ?
Cc1ccc(-c2[nH]ncc2/C=N/n2c(COc3ccccc3)nc3ccccc3c2=O)cc1 | ? | -78* | ? | 11µM* | ? | -20%
CCOc1ccc(N2C(=O)/C(=C/c3ccccc3)N=C2SC)cc1 | nt | -21 | nt | -15% | nt | nt
O=C(N/N=C/c1ccc(-c2ccc([N+](=O)[O-])cc2)o1)[C@H]1C[C@@H]1c1ccccc1 | 10% | 0 | -23%[46.1 µM] | ? | ? | -19%
CC1(C)N=C(N)N=C(N)N1c1cccc(CC(=O)Nc2ccccc2)c1 | ? | -82* | nt | nt | nt | -26%
